From PubChem BioAssay
Shown are actives, neighbours in structure and some others; about 6.5% of the full set was active somewhere.
HCMV antiviral: human cytomegalovirus inhibition | HFF cells, HCMV-luciferase reporter, 72 h; active compounds read low | activity change, negative = inhibition, % at 57.5 µM | hit rate 4.5% among 410,000 | AID 1259415; in the data active = activity change below about -60%; inconclusive = no clear call, values can overlap the other calls; inactive = above about -39%
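Cell-based, HFFs, 1000 cells/well, 16 h 37C; cpds in DMSO + HCMV-luc, MOI 1 PFU/cell; 72 h 37C; OneGlo luminescence after 5 min RT; norm. to buffer vs Salinomycin 10uM.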
MARV entry inh: blocks Marburg virus binding to or entry into cells | hit rate 1.8% among 300,000 | AID 540276 | Marburg virus pseudotyped entry inhibition, cell reporter | Potency, µM (top dose mostly 37.8 µM), hits mostly inhibitors; calls by dose curve; tested in HEK293 cells
VACV mCherry inh: vaccinia inhibition (mCherry reporter) | AID 720579 | Potency, µM (doses to about 36.5 µM), hits mostly inhibitors | hit rate 0.63% among 310,000 | Vaccinia virus mCherry reporter infection, fluorescence; calls by dose curve; tested in A549 cells; note: nearly all actives have a fitted effect of over 35% in size
VACV Venus inh: vaccinia inhibition (Venus reporter); Vaccinia virus Venus reporter expression, fluorescence; Potency, µM (top dose mostly 36.5 µM), hits mostly inhibitors; hit rate 0.46% among 330,000; AID 720580; calls by dose curve; tested in A549 cells; note: nearly all actives have a fitted effect of over 30% in size
FMDV antiviral: blocks foot and mouth disease virus | hit rate 1.2% among 410,000 | FMDV antiviral cell-based qHTS | Potency, µM (highest dose often 57.9 µM), hits mostly inhibitors | AID 1159524; calls by dose curve; tested in HEK293T cells; note: read-out not given here; nearly all actives have a fitted effect of over 45% in size
Lassa entry inh: blocks Lassa virus binding to or entry into cells; Lassa virus pseudotype entry inhibition, cell reporter; Potency, µM (series often up to 37.9 µM), most hits filed as inhibitors; hit rate 1.2% among 300,000; AID 540256; calls by dose curve; tested in HEK293 cells; note: nearly all actives have a fitted effect of over 50% in size
Of the large screens only hits and unclear results are named; the others gave an inactive call.

CCC(C)NC(=O)CSc1nc2cc3c(cc2c(=O)n1CCCC(=O)NCCc1ccc(OC)c(OC)c1)OCO3 (stereo not given)	Lassa entry inh inconclusive (no result: MARV entry inh)
Cc1oc(-c2ccc(Cl)cc2)nc1CN1CCCC(C(=O)N2CCN(C(=O)c3ccco3)CC2)C1 (stereo not given)	VACV mCherry inh inconclusive, VACV Venus inh inconclusive, FMDV antiviral 14.1µM (no result: Lassa entry inh)
C[C@@H]1CN([C@H](C)CO)S(=O)(=O)c2ccc(C#Cc3ccccc3)cc2O[C@H]1CN(C)C(=O)Nc1ccc2c(c1)OCO2	HCMV antiviral -86.7 (no result: MARV entry inh, Lassa entry inh)
OCCCCNCc1ccc(OCc2ccc(Cl)cc2Cl)cc1	MARV entry inh 5.8µM, VACV mCherry inh 28.2µM, VACV Venus inh inconclusive, Lassa entry inh inconclusive (no result: FMDV antiviral)
CCC(=O)N1CCN(c2ccc(NC(=O)c3ccco3)cc2Cl)CC1	Lassa entry inh inconclusive
COc1ccc(Nc2nc(N)c(C(=O)c3ccc(F)cc3)s2)cc1	VACV mCherry inh inconclusive, VACV Venus inh inconclusive (no result: MARV entry inh, Lassa entry inh)
CCOC(=O)Cn1c(=O)oc2cc(S(=O)(=O)N3CCN(c4cccc(C)c4)C(C)C3)ccc21 (stereo not given)	none
CC(CCN1C(Nc2ccccc2)=NC[C@@H]1Cc1ccccc1)c1ccccc1 (stereo not given in full)	HCMV antiviral -61, VACV mCherry inh inconclusive (no result: MARV entry inh, Lassa entry inh)
O=C(O)c1ccc(Nc2c3ccccc3nc3ccccc23)cc1	none
Cc1occc1C(=O)NCCCCNC(=O)c1ccoc1C	HCMV antiviral -98.2 (no result: VACV mCherry inh, VACV Venus inh)
COc1ccc(NS(=O)(=O)c2cccc(C(=O)NCC(c3ccccc3)N(C)C)c2)cc1 (stereo not given)	none
Cc1ccc2nc(N(CCCN(C)C)C(=O)c3ccc(S(=O)(=O)N4CCc5ccccc5C4)cc3)sc2c1	HCMV antiviral -103.1, MARV entry inh inconclusive, VACV mCherry inh inconclusive, VACV Venus inh inconclusive, FMDV antiviral inconclusive, Lassa entry inh inconclusive
CO[C@H]1C[C@@H]2CC[C@@H](C)[C@@](O)(O2)C(=O)C(=O)N2CCCC[C@H]2C(=O)OC([C@H](C)C[C@@H]2CC[C@@H](O)[C@H](OC)C2)CC(=O)[C@H](C)/C=C(\C)[C@@H](O)[C@@H](OC)C(=O)[C@H](C)C[C@H](C)/C=C/C=C/C=C/1C (stereo not given in full)	none (no result: HCMV antiviral, MARV entry inh, Lassa entry inh)
CCOc1ccccc1CNC(=O)c1ccc(NC(=O)N2CCSc3ncccc32)cc1	HCMV antiviral active, FMDV antiviral inconclusive (no result: MARV entry inh)
Cc1onc(-c2ccccc2[N+](=O)[O-])c1-c1ccccc1[N+](=O)[O-]	none (no result: MARV entry inh, VACV mCherry inh, VACV Venus inh, FMDV antiviral, Lassa entry inh)
Cc1ccc(Sc2ncccc2C(=O)O)cc1C	HCMV antiviral -67, FMDV antiviral inconclusive
CCCN(C(=O)Cn1ncc2c([nH]c3ccccc32)c1=O)c1ccc(F)cc1	FMDV antiviral inconclusive (no result: MARV entry inh)
COc1ccccc1N1CCN(Cc2cc(COC(C)C)c3cccnc3c2O)CC1	HCMV antiviral -85, MARV entry inh 4µM, VACV mCherry inh inconclusive, VACV Venus inh inconclusive, Lassa entry inh inconclusive
Cc1sc2ncnc(N3CCC(C(=O)N(C)CC(=O)Nc4cccc(F)c4)CC3)c2c1C	HCMV antiviral -88, VACV mCherry inh inconclusive, VACV Venus inh inconclusive, FMDV antiviral 18µM (no result: MARV entry inh, Lassa entry inh)
COc1ccc2c(c1)CCc1cnc(-n3ncc(C(=O)N4CCN(CCO)CC4)c3C3CC3)nc1-2	none (no result: HCMV antiviral, MARV entry inh, Lassa entry inh)
Cc1ccnc(Nc2nc(-c3ccccc3)cs2)c1	none (no result: MARV entry inh, VACV mCherry inh, VACV Venus inh, Lassa entry inh)
OCC1OC(n2cnc3c(NCc4ccccc4O)ncnc32)C(O)C1O (stereo not given)	HCMV antiviral -100, MARV entry inh inconclusive, VACV mCherry inh inconclusive, VACV Venus inh inconclusive, Lassa entry inh 2.2µM
CC1=C(C(=O)Nc2ccc(C)cc2C)C(CC(C)C)n2nc(SCc3ccccc3C)nc2N1 (stereo not given)	none
CCN(CC)C(=O)c1cccc(-c2csc(C(C)(O)c3cccc(OC)c3)n2)c1 (stereo not given)	HCMV antiviral -78, FMDV antiviral 35µM (no result: MARV entry inh, Lassa entry inh)
COC(=O)c1ccc2c(=O)n(CCCCCC(=O)O)c(=O)[nH]c2c1	FMDV antiviral 25µM
CCOc1ccc(-c2nc(C#N)c(N3CCN(CC)CC3)o2)cc1	none (no result: VACV mCherry inh, VACV Venus inh)
C=C(C(=O)O)[C@@H]1CC[C@@]2(C)CCC[C@](C)(O)[C@@H]2C1	none (no result: HCMV antiviral, MARV entry inh, VACV mCherry inh, VACV Venus inh, Lassa entry inh)
Cc1nc(SCC(=O)c2c[nH]c3ccccc23)n[nH]1	HCMV antiviral -69, Lassa entry inh inconclusive
COCCNC(=O)/C(C#N)=C/c1c(F)cccc1Cl	HCMV antiviral -75.4
Cc1ccc(N(Cc2ccco2)C(=O)c2ccc(N3CCCCC3)c([N+](=O)[O-])c2)cc1	HCMV antiviral -65.6, MARV entry inh 23.1µM, Lassa entry inh inconclusive (no result: VACV mCherry inh, VACV Venus inh)
O=C(Nc1ccn(Cc2ccccc2F)n1)c1ccc(COc2ccccc2Cl)cc1	HCMV antiviral -97.6, MARV entry inh inconclusive, VACV mCherry inh inconclusive, VACV Venus inh inconclusive, FMDV antiviral inconclusive, Lassa entry inh inconclusive
CCNS(=O)(=O)c1c(C)cc(N2CCCC2=O)cc1C	none
CCCCNC(=O)c1nc2ccccc2nc1-c1cccc(OC(F)(F)F)c1	none (no result: MARV entry inh, VACV mCherry inh, VACV Venus inh, FMDV antiviral, Lassa entry inh)
CS(=O)(=O)c1ccc(C(=O)Nc2cc(S(C)(=O)=O)ccc2Cl)cc1	HCMV antiviral inconclusive, FMDV antiviral inconclusive
N#Cc1cccc2c1-c1ccccc1/C2=N/NC(N)=S	MARV entry inh inconclusive, VACV mCherry inh inconclusive, VACV Venus inh inconclusive, FMDV antiviral 35µM, Lassa entry inh inconclusive (no result: HCMV antiviral)
Cc1cccn2c(CNC3CCCc4ccccc43)c(C(=O)N3CCOCC3)nc12 (stereo not given)	none (no result: MARV entry inh, VACV mCherry inh, VACV Venus inh, Lassa entry inh)
COc1ccc(NC(=O)c2cccc(S(=O)(=O)N(C)c3ccccc3)c2)cn1	HCMV antiviral -74.7, FMDV antiviral 35.5µM, Lassa entry inh inconclusive
COc1ccc2c(c1O)-c1c(OC)c(OC)cc3c1[C@H](C2)N(C)CC3	HCMV antiviral -62.6 (no result: MARV entry inh, Lassa entry inh)
CCCCNC(=S)Nc1ccc([N+](=O)[O-])cc1	HCMV antiviral -75, MARV entry inh inconclusive, VACV mCherry inh inconclusive, VACV Venus inh inconclusive, Lassa entry inh inconclusive
COc1cc(C2C(C(=O)OC(C)C)=C(C)N=C3SCCC(=O)N32)ccc1OCc1ccccc1 (stereo not given)	MARV entry inh inconclusive
Cc1cc(C)c2c(=O)c3c(oc2c1)C(=O)N(CCCOC(C)C)C3c1ccccc1F (stereo not given)	none
O=C(NCc1ccccn1)[C@H]1[C@H](CO)[C@H]2Cn3c(cccc3=O)[C@@H]1N2CC1CCCCC1	none (no result: MARV entry inh, VACV mCherry inh, VACV Venus inh, FMDV antiviral, Lassa entry inh)
Cc1ccccc1CSCCNC(=S)Nc1ccccc1	HCMV antiviral -82.7, MARV entry inh inconclusive
COCCCNC(=O)N1c2ccccc2Sc2ccccc21	none
CCOC(=O)N1CCN(c2c(NCc3ccc(Cl)cc3)c(=O)c2=O)CC1	HCMV antiviral -74.6, VACV mCherry inh inconclusive (no result: MARV entry inh, Lassa entry inh)
CC1CC(C)CN(c2ccc(C(=O)NCc3ccc4c(c3)OCO4)cc2[N+](=O)[O-])C1 (stereo not given)	HCMV antiviral -62.4, MARV entry inh inconclusive
Cc1sc2nc(CN3CCCCC3)nc(Nc3ccc4c(c3)OCCO4)c2c1C	HCMV antiviral -62
Cc1ccc(S(=O)(=O)Nc2ccc3c(c2)C(=O)N([C@@H](C)CO)C[C@@H](C)[C@@H](CN(C)CC2CC2)OCCCC[C@@H](C)O3)cc1	FMDV antiviral inconclusive (no result: MARV entry inh, Lassa entry inh)
COc1ccc(C2C(C(=O)Nc3cc(OC)c(OC)c(OC)c3)c3ccccc3C(=O)N2C)cc1 (stereo not given)	HCMV antiviral -65.9, MARV entry inh inconclusive, VACV Venus inh inconclusive, Lassa entry inh inconclusive
CC1=C[C@@H](COCc2ccccc2)O[C@@]2(C1)C(=O)N(Cc1ccccc1C(F)(F)F)c1ccccc12	none (no result: HCMV antiviral, VACV mCherry inh, VACV Venus inh, FMDV antiviral, Lassa entry inh)
O=[N+]([O-])c1cc(S(=O)(=O)Nc2ccc(Cl)cc2)ccc1N/N=C/c1ccncc1	HCMV antiviral -102, MARV entry inh inconclusive, VACV mCherry inh inconclusive, VACV Venus inh inconclusive
Cn1c(SCCOc2ccccc2F)nc2ccccc2c1=O	HCMV antiviral inconclusive, MARV entry inh 3.5µM, FMDV antiviral 40µM
